# Results from the supplement of paper PMC6555819.
# What was measured:
# Assay in all cases: PBM binding z-score (relative to random genomic background probes); higher = stronger binding; sequences stand for … in GC…GCGATTGACAGCGTAGAATGAAGG
# [1] = test system: PPARg:RXRa DBDmut IVT, anti-RXR (DBD mutation: RXRa K156A/R161A, NR concentration 270 nM, RXRa partner concentration 90 nM)
# Method in brief: (§1)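 Binding z-scores take random background probes as their reference. They come from custom Agilent 4×180K protein-binding microarrays incubated 1 h with ligand-free nuclear receptor dimers, with antibodies against each partner (one per run) detecting binding. Scanned fluorescence was regression-normalized.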
# [2] = test system: PPARg:RXRa IVT, anti-PPARg (NR concentration 270 nM, RXRa partner concentration 90 nM)
# Method in brief: as §1
# [3] = test system: PPARg DBDmut IVT, anti-PPARg (DBD mutation: PPARg1 K132A/R137A, NR concentration 270 nM)
# Method in brief: as §1
# [4] = test system: PPARg homodimer (NR concentration 180 nM)
# Method in brief: as §1
# [5] = test system: PXR:RXRa (NR concentration 270 nM, RXRa partner concentration 90 nM)
# Method in brief: as §1
# [6] = test system: PXR homodimer (NR concentration 270 nM)
# Method in brief: as §1
# [7] = test system: RARa:RXR (NR concentration 270 nM, RXRa partner concentration 90 nM)
# Method in brief: as §1
# [8] = test system: RARa homodimer (NR concentration 270 nM)
# Method in brief: as §1
# [9] = test system: RARb:RXRa (NR concentration 270 nM, RXRa partner concentration 90 nM)
# Method in brief: as §1
Sequence,PBM binding z-score [1],PBM binding z-score [2],PBM binding z-score [3],PBM binding z-score [4],PBM binding z-score [5],PBM binding z-score [6],PBM binding z-score [7],PBM binding z-score [8],PBM binding z-score [9]
ATATGTAGGTTAGGGTGATTCAGAAAGTAGGGAA,6.7,6.39,1.41,2.93,1.04,1.31,1.3,1.25,1.38
ATATGTAGGTTAGTGTCATTCAGAAAGTAGGGAA,6.62,6.21,2.47,1.86,1.09,0.763,1.32,2.19,1.4
CGAACTAGGTCAAAGGACAGTGCAAGGCGACGTA,7.81,8.11,-0.34,0.639,1.31,-0.108,2.14,-0.256,4.02
CGAACTAGGTCAAAGGATAGTGAAAGGCGACGTA,8.11,8.26,0.867,1.36,1,-0.152,1.9,0.167,3.62
ATATGTAGGTTAGGGTCATCCAGAAAGTAGGGAA,6.49,6.96,3.77,6.33,4.46,1.88,5.12,2.64,3.55
CGAACTAGGACAAAGGACAGTGAAAGGCGACGTA,4.53,4.05,-0.402,0.327,-0.405,-0.257,-0.272,-0.328,1.12
ATATGTAGGTTAGGGTCTTTCAGAAAGTAGGGAA,6.29,6.62,2.64,2.25,0.93,1.06,1.2,1.44,0.945
CGAAGTAGGTCACCAGGACAGTGAAGAGGTTGGA,8.22,8.92,0.944,1.76,1.71,0.236,2.78,0.426,3.99
CGAACTAGGTTACCAGGACAGTGAAGAGGTTGGA,6.94,6.73,2.08,0.829,-0.124,-0.211,0.296,-0.114,1.13
CGCACTAGGTCACCAGGACAGTGAAGAGGTTGGA,8.2,8.52,2.13,1.92,1.29,0.413,2.48,0.466,4.12
CGATCTAGGTCAAAGGACAGTGAAAGGCGACGTA,7.67,8.1,1.86,2.2,0.913,-0.421,2.13,0.262,3.79
ATATGTTGGTTAGGGTCATTCAGAAAGTAGGGAA,1.44,2.45,1.7,3.53,4.44,2.69,4.96,2.67,3.2
CGAAATAGGTCAAAGGACAGTGAAAGGCGACGTA,7.36,7.35,0.994,2.41,2.34,-0.0747,3.92,0.491,4.49
CGAACTAGGTTAAAGGACAGTGAAAGGCGACGTA,6.46,6.45,0.461,1.11,-0.281,-0.159,0.0562,-0.221,1.72
ATGTGTAGGTTAGGGTCATTCAGAAAGTAGGGAA,2.92,3.98,1.73,3.73,4.68,3.2,5.25,2.44,3.87
CGAACTAGGTCAAAGGACGGTGAAAGGCGACGTA,7.71,8.31,2.26,1.81,0.75,-0.279,2.05,0.114,3.76
